# Source: PubChem BioAssay
# Shown are actives, neighbours in structure and some others; about 0.83% of the full set was active somewhere.
# NCOA3 inh: human NCOA3 inhibition | Q9Y6Q9 | HEK293 GAL4-SRC3 luciferase reporter, luminescence | inhibition, % at 3.6 µM | actives 0.17% (n = 360,000);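 active = inhibition above a per-campaign cutoff, the mean of all compounds plus 3 SD, cut at about 60% in these data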;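 note: 0% = DMSO-treated cells and 100% = gossypol-treated cells at 36 µM; higher means less SRC3-driven luciferase light from the GAL4 reporter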
# SRC1 inh: inhibitors of human steroid receptor coactivator 1 (SRC1); Q15788; HEK293 GAL4-SRC1 luciferase reporter, luminescence; inhibition, % at 3.6 µM; actives 0.12% (n = 360,000);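 active = inhibition above the campaign mean plus 3 SD, with each screening campaign given its own cutoff, cut at about 60% in these data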;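 note: 0% = DMSO treated cells and 100% = gossypol at 36 µM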
# COUP-TFII inh: blocks human COUP-TFII nuclear receptor. actives 0.7% (n = 370,000). HEK293T NGFI-A luciferase reporter, luminescence. P24468. inhibition, % at 8.6 µM;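 active = inhibition above a per-plate cutoff, mean inhibition of test wells between control levels plus 3 SD, cut at about 38% in these data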;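 note: cells cotransfected with COUP-TFII expression vector driving the NGFI-A reporter; 0% = median of COUP-TF2 test wells and 100% = reporter-only cells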
# LRH-1 inv ag: NR5A2 inverse agonism in reporter assay | AID 602396 | O00482 | inhibition, % at 3.6 µM | actives 0.13% (n = 360,000) | HEK293T StAR-luciferase reporter, LRH-1 transfected, 24 h;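 active = inhibition above the mean inhibition of all tested compounds plus 3 SD, cut at about 73% in these data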;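 note: 0% = DMSO wells and 100% = reporter-only cells lacking LRH-1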
# NCOA2 inhibitor: human SRC2 (NCOA2) inhibition. Q15596. HEK293 GAL4-SRC2 luciferase reporter, luminescence. inhibition, % at 9 µM. actives 0.17% (n = 370,000). AID 651957;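 active = inhibition above the mean inhibition of all tested compounds plus 3 SD, set per campaign, cut at about 52% in these data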;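 note: 0% = DMSO treated cells and 100% = cells given Gossypol at 36 µM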
# An asterisk follows results filed as active; . = not tested or not shown.
SMILES,NCOA3 inh,SRC1 inh,COUP-TFII inh,LRH-1 inv ag,NCOA2 inhibitor
CC(=NNC(=S)Nc1ccc(C)cc1)c1ccccn1,68*,70*,23,72,21
O=C(N/N=C/c1c(O)ccc2ccccc12)c1[nH]ncc1Br,67*,24,-29,69,5
C=CCN1C(=O)[C@H](CC(=O)N2CCSCC2)[C@@]2(C(=O)OCC)CCCC=C12,.,.,3,.,4
Cc1cc(C(=O)COC(=O)c2ccc3c(c2)OCO3)c(C)n1Cc1cccs1,-40,-56,8,-33,6
Cc1ccc(O)c(N=Nc2nccs2)c1,64*,73*,-62,83*,23
O=C(c1ccc2c(=O)n(Cc3ccc(Cl)cc3)c(=S)[nH]c2c1)N1CCCC1,25,3,-5,14,-18
C=C1C(=O)[C@@]23[C@H](O)C[C@@H]4C(C)(C)CC[C@H](O)[C@@]4(C)[C@@H]2CC[C@@H]1[C@H]3O,35,44,23,38,60*
COc1cc2ncnc(NCc3ccccc3)c2cc1OC,-7,11,11,-2,11
O=C(CSc1nnc(-c2cnccn2)n1-c1ccccc1)c1ccc(F)cc1,.,.,10,.,-13
C#CCNC(=O)C[C@H]1C[C@@]2(C(=O)OC)C(=C[C@H](C(C)C)O[C@@H]2C2CC2)N(CCc2ccc(OC)c(OC)c2)C1=O,.,.,-2,.,17
O=C(Nc1nc(-c2ccc(S(=O)(=O)N3CCCC3)cc2)cs1)c1cccs1,-58,9,55*,-4,15
Cc1cc(C)n(-c2ccc(C(=O)Nc3ccc(S(=O)(=O)N(C)C)cc3)cc2)n1,31,18,32,19,-11
COc1cccc(-c2ccc(CC[C@H]3O[C@H]4CC[C@@H](CO)O[C@H]4C[C@H]3NS(C)(=O)=O)cc2)c1,.,.,-23,.,-13
COc1ccc(CC(=O)Nc2cccc(S(=O)(=O)N3CCCCCC3)c2)cc1OC,29,27,79*,51,23
COCCn1c(C)cc(C(=O)COc2ccc(C)nc2[N+](=O)[O-])c1C,37,39,5,18,54*
COc1ccc(S(=O)(=O)N2CCOCC2)cc1NC(=O)CCNC(=O)c1ccc(Cl)cc1,-11,-5,4,-9,12
CCN(CC)CCNc1ccc(C)c2sc3ccc(O)cc3c(=O)c12,64*,63*,-89,39,-27
CCC1(OC(=O)CN(C)C)C(=O)OCc2c1cc1n(c2=O)Cc2cc3c(N)cccc3nc2-1 (stereo unspecified),69*,48,.,85*,.
CC(=O)NC(c1cccc([N+](=O)[O-])c1)c1ccc2cccnc2c1O (stereo unspecified),15,21,-1,83*,34
CCCCc1c(-c2ccccc2OC)ncn1Cc1ccccc1F,.,.,2,.,-20
CNc1cccnc1C=NNC(N)=S,80*,80*,-11,49,34
O=C(Nc1cccc(S(=O)(=O)Nc2ccc(Cl)cc2)c1)c1ccc(Cl)nc1,22,-9,82*,58,24
O=C(/C=C/c1ccccc1)CC(O)(c1ccccc1)C(F)(F)F (stereo unspecified),72*,40,16,20,40
Cc1cc(C)nc(OC(C(=O)O)C(OCCc2ccccc2)(c2ccc(F)cc2)c2ccc(F)cc2)n1 (stereo unspecified),-14,13,14,7,-11
CCCOC(c1ccccc1)(c1ccc(C(F)(F)F)cc1)C(Oc1nc(C)cc(C)n1)C(=O)O (stereo unspecified),71*,61*,32,81*,-38
SMILES,NCOA3 inh,SRC1 inh,COUP-TFII inh,LRH-1 inv ag,NCOA2 inhibitor
COc1cccc2c1C(CO)N1C(C#N)C3CC(C(=O)O)C(C1C2)N3C (stereo unspecified),86*,87*,4,102*,55*
O=C(Nc1ccc(Cn2cccn2)cc1)c1ccc(COc2ccc(Br)cc2)cc1,12,9,1,-13,-5
C(=Cc1nc2ccccc2o1)c1ccc2c(c1)OCO2,-98,-105,-24,-129,-23
O=C(Nc1c(-c2ccc(F)c(F)c2)nc2ncccn12)C1CC1,.,.,11,.,2
Cc1cc(O)c2c(c1O)C(=O)[C@]13C(=C2O)C(=O)[C@@H]2[C@@H](O)[C@H]1[C@@H]1[C@H](O)[C@H]3C(=O)C3=C(O)c4c(O)cc(C)c(O)c4C(=O)[C@]312,75*,72*,.,96*,.
CCCCC(=O)NC(c1ccccc1)c1ccc2cccnc2c1O (stereo unspecified),66*,40,-5,89*,-11
